# Results published in PubChem BioAssay (NCI).
# “And” between values parts separate entries of the source, which are not always exact repeats. Equal values may be shown once. The panel holds about 83,000 compounds, 20% with a hit somewhere; the sample as a whole holds those more often.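 Single-concentration screen, 48 h exposure, 96-well plates. Endpoint: percent growth. Below 10 = active.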 Unmarked numbers belong to inactive results. The source made the active and inactive calls.
# Test system: HL-60(TB) leukemia
# Experiment: NCI-60 one-dose screen, 48 h (100 = growth as untreated, 0 = no growth, -100 = all killed)
# Conditions: 10 µM unless noted
row,Structure (SMILES),growth
1,Nc1ccc(S(=O)(=O)c2ccc(Cl)cc2)cc1,100%
2,Cc1ccc(-n2c(-c3cc4c([nH]c5ccccc54)c(-c4cccc(O)c4)n3)n[nH]c2=S)cc1,2.59% (active)
3,CN(CCc1ccccn1)c1ccccc1,34.4%
4,C=C1C(=O)O[C@H]2[C@H]1CC/C(COC(=O)NC1CCC(O)CC1)=C\CC[C@@]1(C)O[C@@H]21 (stereo partly specified),70.6% and 62.5%
5,COc1ccc(C2CC(c3cccs3)=NN2c2ccc(S(=O)(=O)NC(=O)Nc3ccc(C)cc3)cc2)cc1 (stereo unspecified),126%
6,O=C(Nc1ccc(Oc2cccc(Cl)c2)c(Cl)c1)c1cnccn1,1.5% (active)
7,CNC(=O)c1cc(Oc2ccc3nc(NC(C)=O)sc3c2)ccn1,98.9%
8,CCN(CC)CCOc1nc2cc(OC)c(OC)cc2c2c1-c1ccc(OC)cc1C2=O,93.4%
9,COc1ccc(/C=C(/C#N)n2nnc3cccc(F)c32)cc1,-9.75% (active)
10,CCOc1ccc(/C=N/N=C(N)N)cc1OCC,64.5%
11,O=c1c2cc(F)ccc2sc2c(N3CCCCC3)nc3ccccc3c12,102%
12,C#CCOc1cccc(Nc2ncnc3c(NC(=O)C=C)cccc23)c1,-4.75% (active)
13,CCc1ccc(-c2ccc(NC3CCCCCC3)nn2)cc1S(N)(=O)=O,121%
14,OC(Cc1cccnc1)c1ccccc1 (stereo unspecified),64.3%
15,O=C(/C=C/c1ccccc1)c1ccc(Nc2nc(NCCO)nc(Nc3ccc(Cl)cc3)n2)cc1,101%
16,CCCCCCCCCCCCNC(=O)[C@H]1CSC(c2ccsc2)N1 (stereo partly specified),-12.6% (active)
17,O=C(/C=C/C=C/c1ccc2c(c1)OCO2)N1CCCCC1,100% and 93.4%
18,CCOC(=O)C1=C(N)Oc2c(sc3c(C)cccc23)C1c1ccc(OC)cc1 (stereo unspecified),1.54% (active)
19,Nc1nonc1-c1nc2ccccc2n1Cc1ccc(F)cc1,21.5%
20,O=C(c1nn(-c2ccc(Cl)cc2)cc1O)n1nc(C(F)(F)F)cc1-c1ccccc1,-14.8% (active)
21,[2H]c1nc(Nc2ncc3cc(C(=O)N(C)C)n(C4CCCC4)c3n2)c([2H])c([2H])c1N1C([2H])([2H])C([2H])([2H])NC([2H])([2H])C1([2H])[2H],14.6%
22,CCCCCCC1N=C(N)N=C(N)N1c1cccc(Cl)c1 (stereo unspecified),44.3%
23,O=C1/C=C/[C@@H](O)[C@@H]2C[C@@H](O)C[C@H]2/C=C/CCCCO1,-22.8% (active)
24,O=C(/C=C/c1ccc(F)cc1)c1ccc(Nc2nc(NCCO)nc(Nc3ccc(Cl)cc3)n2)cc1,98.6%
25,Cn1c(=O)[nH]c(=O)c2nc(CCC(=O)NCCC(=O)O)c(=O)[nH]c21,101%
26,COc1ccc(/C=C2\CCCC3=C2N=C2SC(C)=CN2C3c2ccc(OC)cc2)cc1 (stereo unspecified),76.2%
